Screens from PubChem BioAssay.
Only some compounds are listed: those with a hit (about 3.4% of all), similar ones and a draw of the others.
rRNA inh HTS – inhibitors of bacterial rRNA selective over humanized ribosomes. GFP signal change (wild-type ribosome), % (concentration not given with the values). 1.6% of 350,000 active. E. coli WT GFP vs humanized-ribosome RFP mutants, fluorescence, 24 h; stronger effect = lower value; DMSO median 0, no signal -100;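 active = significant combined selectivity score with lowered wild-type GFP, culture density cut under 30%, mutant RFP and density less affected; inactive = any of these conditions unmet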
EWS-Fli block – EWS/Fli transcriptional activity inhibition. AID 651661. inhibition, % at 12.6 µM. A673 NR0B1-luciferase reporter, viability-normalised. 0.67% of 350,000 active;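 active = mean inhibition of at least 50% after viability correction, with every replicate also passing that limit; inconclusive = mean reaches 50% but only one of two replicates passes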;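 also: firefly luciferase signal divided by Alamar Blue viability fluorescence both relative to DMSO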
PGC1a acetyl inh – PGC1a acetylation modulation, inhibitor mode; U2OS PGC1a acetylation, AlphaScreen anti-acetyl-lysine; with virally co-expressed GCN5 acetyltransferase; AID 651687; 0.17% of 350,000 active; inhibition, % at 15.6 µM;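 active = every replicate shows inhibition of at least 40%; inconclusive = mean inhibition at least 40% but some replicate below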;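 also: 0% = neutral control wells and 100% = positive control wells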
PAX8 inh HTS – lowers PAX8-driven luciferase in RMG-I cells; 1.2% of 360,000 active; inhibition, % at 12.6 µM; RMG-I TPO-luciferase reporter, SteadyGlo, 24 h; AID 652154;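 active = mean replicate inhibition at least 60% with every replicate also reaching 60%; inconclusive = only one of the two criteria is met; inactive = mean below 60% and not all replicates reaching 60%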;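 also: luciferase light reporting Pax8 driven TPO promoter activity; plate controls were median of neutral control wells for no effect and mitoxantrone controls for full effect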
SIRT5 inh – sirtuin-5 (human) deacylase inhibition; Q9NXA8; Purified SirT5, succinyl-peptide AMC, trypsin-coupled fluorescence; inhibition, % at 15 µM; 1.1% of 330,000 active; in the data active = inhibition above about 15%; inconclusive = no clear call, values can overlap the other calls
Target sequence (Q9NXA8 whole entry, looked up): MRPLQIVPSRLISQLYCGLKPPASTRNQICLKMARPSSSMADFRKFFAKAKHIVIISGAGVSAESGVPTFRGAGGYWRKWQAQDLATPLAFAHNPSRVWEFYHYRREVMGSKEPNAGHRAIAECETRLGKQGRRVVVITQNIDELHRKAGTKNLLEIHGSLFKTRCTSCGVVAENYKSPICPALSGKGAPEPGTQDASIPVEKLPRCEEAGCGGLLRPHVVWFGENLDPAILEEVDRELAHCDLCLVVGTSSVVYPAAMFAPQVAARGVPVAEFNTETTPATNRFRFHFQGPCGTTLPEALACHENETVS
LGR2 inh – inhibitors of bursicon-induced Drosophila LGR2 receptor cAMP signaling | AID 720647 | 0.35% of 380,000 active | HEK293 LGR2, CRE-luciferase, bursicon-stimulated, 4 h | inhibition, % at 9.99 µM;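 active = drop in luminescence signal, shown as inhibition above about 50% in the replicate tests, limit read from the data, passing the limit was not always enough; inconclusive = probably only some replicates passing the limit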;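 also: agonist challenge used bursicon conditioned medium at about half maximal strength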
Starred values were filed as active, the others as inactive; ? = inconclusive; / = no result shown; ! = not confirmed by another sample.

SMILES	rRNA inh HTS	EWS-Fli block	PGC1a acetyl inh	PAX8 inh HTS	SIRT5 inh	LGR2 inh
Cc1ccccc1-n1cc(-c2ccc(Br)cc2)nc1SCC(N)=O	-41*	-4	-22	10	-3	20
CCC(=O)N1CC[C@H]2[C@H](CO)Nc3ccc(C#Cc4cccc(OC)c4)cc3[C@H]21	0	/	/	/	/	/
COc1ccc2nc(NC(=S)NC(=O)c3ccco3)sc2c1	/	/	/	-408	/	-28
CCC(COC(=O)c1ccccc1)Oc1cc(NCc2ccccc2)c2ncn(C(C)C)c2c1 (stereo not drawn)	/	-4	-14	64*	/	-3
C[C@H]1CCCCO[C@@H](CN(C)Cc2ccc(C(F)(F)F)cc2)[C@@H](C)CN([C@@H](C)CO)C(=O)c2cc(NC(=O)Nc3ccc4c(c3)OCO4)ccc2O1	-3	-14	-3	80*	0	18
C[C@H]1CN([C@@H](C)CO)C(=O)c2cccc(NC(=O)Nc3ccc(C(F)(F)F)cc3)c2O[C@H]1CN(C)Cc1ccc2c(c1)OCO2	-42	-6	-19	/	10	3
NC(=O)N/N=C/c1cn(-c2ccccc2)nc1-c1ccccc1	-18*	-73	-14	-16	-2	-39
CC(C)C#Cc1cnc2c(c1)C(=O)N([C@H](C)CO)C[C@@H](C)[C@@H](CN(C)C(=O)Cc1ccccn1)O2	1	-5	-1	-12	-1	2
Cc1sc(NC(=O)c2ccccc2)c(C(c2ccc(Cl)cc2)N2CCN(CCO)CC2)c1C (stereo not drawn)	-52	0	11	8	-1	/
C[C@@H]1CN([C@H](C)CO)C(=O)c2cc(-c3ccc(F)cc3)cnc2O[C@H]1CN(C)Cc1ccc(F)cc1	2	-15	-12	/	/	-2
CC(C)C(=O)Nc1c(C(=O)N2CCN(c3ncccn3)CC2)oc2ccccc12	-1	8	-4	-11	-2	0
COc1cc(Cn2c3ccc(NC(=O)CCc4ccccc4)cc3c(=O)n2C)ccc1F	4	54*	-30	38	-18	1
CO[C@H]1CN(C)C(=O)c2ccc(NC(C)=O)cc2OC[C@H](C)N(CC2CC2)C[C@H]1C	0	-4	/	/	0	9
CC(C)C#Cc1ccc2c(c1)O[C@@H](CN(C)Cc1ccccc1)[C@@H](C)CN([C@@H](C)CO)S2(=O)=O	-5	-11	99*	/	17*	0
Cc1ccc(CC2C(=O)N(c3ccccc3)C(=O)C2C)cc1 (stereo not drawn)	-4	0	/	-21	3	-16
Cc1onc(-c2ccccc2Cl)c1C(=O)Nc1nn[nH]n1	-31*	-5	-11	/	-2	0
C#Cc1ccc([C@@H]2C=C(C(=O)Nc3ccccc3)O[C@H](OCC)[C@H]2CCCO)cc1	2	-1	10	-6	6	4
COc1ccc(-c2ccc(C3[C@@H]4CN(Cc5cc(OC)cc(OC)c5)C[C@H]3N4)cc2)cc1 (stereo partly drawn)	-60	-3	-24	86*!	5	-6
Cc1ccc(C(=O)n2nc(-n3cccc3)c3c(C)cc(C)nc32)cc1	18	3	/	-18	26*	?
COc1ccccc1CNS(=O)(=O)c1ccc(-c2cnc(C3CC3)o2)cc1	-3	61*	/	34	1	14
C[C@H](CO)N1C[C@H](C)[C@@H](CN(C)Cc2ccc(Cl)c(Cl)c2)Oc2ccc(NC(=O)c3ccncc3)cc2CC1=O	-28	/	-4	0	17*	7
N#C[C@H]1[C@H](c2ccccc2-c2ccccc2F)[C@@H](CO)N1C(=O)c1cccc(F)c1	1	-5	1	3	6	7
Cc1ccc(N2CCN(C3=NC(=O)/C(=C\c4cn[nH]c4-c4ccccc4)S3)CC2)cc1	/	/	/	7	/	20
C[C@H](CO)N1C[C@H](C)[C@@H](CN(C)Cc2cccc(F)c2)Oc2ncc(C#CCc3ccccc3)cc2C1=O	-35*	23	-16	/	9	12
CN(C)C(=O)C[C@@H]1CC[C@@H]2[C@H](COc3ccc(NC(=O)c4ccc(F)c(F)c4)cc3C(=O)N2C)O1	-2	-6	0	-18	16*	2
SMILES	rRNA inh HTS	EWS-Fli block	PGC1a acetyl inh	PAX8 inh HTS	SIRT5 inh	LGR2 inh
CCOC(=O)c1c(C)[nH]c(C)c1C(=O)COC(=O)C1CCCN1S(=O)(=O)c1ccccc1F (stereo not drawn)	/	/	0	/	-5	2
O=C(N/C(=C/c1ccco1)C(=O)N1CCOCC1)c1ccc([N+](=O)[O-])cc1	19	/	/	12	1	-5
Cc1ccc(S(=O)(=O)Nc2ccc3c(c2)C(=O)N([C@H](C)CO)C[C@@H](C)[C@H](CN(C)C(=O)Nc2ccc(C(F)(F)F)cc2)OCCCC[C@@H](C)O3)cc1	2	18	1	69*	16*	2
COc1cccc(S(=O)(=O)N2CC3(CN[C@@H](CO)c4[nH]c5cc(OC)ccc5c43)C2)c1	-5	11	/	/	-2	0
Cc1cccc(Nc2nc(N)c([N+](=O)[O-])c(N3CCOCC3)n2)c1	-24*	7	/	-13	4	-11
CCN(CC)S(=O)(=O)c1cc(NC(=O)C(C)N(C)CC(=O)Nc2c(C)cccc2C)ccc1C (stereo not drawn)	/	/	-2	19	/	6
Cc1cccc(CN2CCN(C3CN(Cc4cn(Cc5ccc(Cl)cc5)nn4)S(=O)(=O)C3)CC2)c1 (stereo not drawn)	-25*	3	/	-11	-6	-7
O=C(C[C@@H]1CC[C@H](NC(=O)C2CCOCC2)[C@@H](CO)O1)NCc1ccccc1Cl	3	4	6	-48	4	-16
O=C1NC(=O)/C(=C\c2ccc(OCc3cccc(C(=O)O)c3)c(Cl)c2)N1	-30	25	2	33	4	83*
CC(=O)N1CCN(C(=O)c2cccc(S(=O)(=O)N3CCN(c4ccccc4)CC3)c2)CC1	1	-1	/	3	-2	-2
COc1ccc(OC)c(NC(=O)CCN2CC(C)OC(C)C2)c1 (stereo not drawn)	/	/	-9	/	/	/
CC(C)C(=O)Nc1ncc(Cc2ccccc2Cl)s1	9	-3	-30	-11	1	-6
Fc1ccccc1CNCCC(Cc1ccccc1)c1ccc2c(c1)OCO2 (stereo not drawn)	-51*	9	/	7	-4	19
CCOc1ccc(C(=O)Nc2cccc3cccnc23)cc1	8	-17	/	-4	-1	-22
CC(Oc1ccccc1)C(=O)Nc1nc2c(s1)C(=O)CC(C)(C)C2 (stereo not drawn)	/	/	9	/	/	-6
